Inconclusive results are not listed. Activity calls are given as the source filed them. Calls follow the shape of the dose curve; as a rule, active = well fitted curve in the direction sought with a large enough effect; inconclusive = small, poorly fitted or top-dose-only effect, or another doubt; inactive = no such curve, though single readings can be large or run the other way.
What follows are compounds tested against Isocitrate dehydrogenase [NADP] cytoplasmic (Homo sapiens) (UniProt O75874) (assay: qHTS for Inhibitors of mutant isocitrate dehydrogenase 1 (IDH1): WT assay for probe SAR). Conditions: WT IDH1 enzyme, NADPH diaphorase/resazurin fluorescence; series mostly up to 100 µM.
Sequence of Isocitrate dehydrogenase [NADP] cytoplasmic (Homo sapiens) (O75874 whole entry, looked up): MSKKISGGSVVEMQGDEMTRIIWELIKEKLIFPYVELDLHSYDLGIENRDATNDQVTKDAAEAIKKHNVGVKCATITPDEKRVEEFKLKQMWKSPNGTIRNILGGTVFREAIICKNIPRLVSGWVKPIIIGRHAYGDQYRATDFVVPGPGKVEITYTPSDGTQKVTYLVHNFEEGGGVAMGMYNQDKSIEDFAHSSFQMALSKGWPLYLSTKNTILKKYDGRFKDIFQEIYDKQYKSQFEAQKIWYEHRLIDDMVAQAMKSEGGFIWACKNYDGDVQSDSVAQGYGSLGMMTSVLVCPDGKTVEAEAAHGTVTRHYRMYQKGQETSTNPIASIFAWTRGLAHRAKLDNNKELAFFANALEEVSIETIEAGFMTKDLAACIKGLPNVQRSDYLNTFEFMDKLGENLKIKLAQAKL
Text: Malignant glioblastomas (WHO grade IV), including primary and secondary glioblastomas, are among the most lethal with a median survival of one year, and unfortunately they are also the most prevalent type of brain tumors. By and large the standard of care of gliomas remains the use of the oral alkylating agent temozolomide and radiotherapy following surgical tumor resection. There is an urgent unmet medical need for novel therapeutics for gliomas. IDH mutations occur in up to 70% of grade II-IV secondary glioblastomas, and IDH1 R132H is the most prevalent mutation. […] Wild-type (WT) IDH1 catalyzes the conversion of isocitrate to -ketoglutarate with the concomitant reduction of NADP+ to NADPH. In contrast, IDH1 R132H catalyzes the conversion of -ketoglutarate to 2-hydroxyglutarate (2-HG) with the concomitant oxidation of NADPH to NADP+ [5]. Recently, a second significant advancement for the field was the finding that IDH is an oncogene, and that its metabolic product 2-HG may contribute to the pathogenesis of IDH-mutated cancers. […] Although this link to cancer is tantalizing, the direct evidence of how 2-HG drives pathogenesis of gliomas and AML remains a subject of further research. The goal of this selectivity assay is to identify small-molecule inhibitors of WT IDH1 using a biochemical assay that measures product NADPH production through the use of a diaphorase/resazurin-coupled system. Inhibition of the WT IDH1 enzymatic reaction leads to a decrease in the amount of NADPH relative to a DMSO control and a concomitant decrease in the fluorescence of the diaphorase/resazurin enzyme product resorufin at 590 nm. Compounds were screened as concentration-titration series that ranged from 100 microM to 5 nM. NIH Molecular Libraries Probe Production Network [MLPCN] NIH Chemical Genomics Center [NCGC] MLSCN Grant: R03 DA032129 PI Name: Dr. Lenny Dang
Compounds or DMSO were dispensed into black, solid 96-well plates at 1 microL/well. Then, 40 microL/well enzyme buffer was dispensed in 20 mM Tris buffer, pH 7.5, containing final concentrations of 10 mM MgCl2, 20 mM NaCl, 0.05% BSA, 2 mM beta-ME and […] WT IDH1. These were incubated at RT for 60 minutes. The substrate and detection buffer (10 microL; 20 mM Tris buffer, pH 7.5, containing final concentrations of 10 mM MgCl2, 20 mM NaCl, 0.05% BSA, 0.05 mM NADP+, 0.00053 mM diaphorase, 0.04 mM resazurin and 0.07 mM isocitrate) was added to start the enzymatic reaction. The reaction progressed for 30 minutes at RT and which point 25 microL/well of 2% SDS was added as a stop solution. Following 1 minute of shaking on an oribital shaker, the fluorescence intensity was monitored on a Spectramax M5 plate reader (Ex 544, Em 590, bodipy filter). The %Activity was determined from the corrected fluorescence values. As no specific WT IDH1 inhibitors have been identified in the literature, 1x (0.65 nM) and 0x WT IDH1 enzyme controls (untreated) were included to normalize %Activity of identified inhibitors; 0x enzyme values corresponded to 100%Activity (full inhibition), while 1x WT IDH1 enzyme values were used to normalize 0%Activity (no inhibition ). Concentration-response curves were fitted to the signals arising from the resulting fluorescence. The concentration-response curves were then classified based on curve quality (r2), response magnitude and degree of measured activity, and compounds were subsequently categorized based on their curve class. […] Keywords: Isocitrate dehydrogenase, IDH1, IDH1 R132H, 2-HG, 2-hydroxyglutarate, AML, glioma, MLSMR, MLPCN, NIH Roadmap, qHTS, NCGC

outcome, inactive:
Cc1ccccc1C(C(=O)NC1CCCC1)N(C(=O)Cc1cccs1)c1ccccc1F (configuration not stated)
COc1ccccc1CN(C(=O)Cc1cccs1)C(C(=O)NC1CCCCC1)c1ccccc1F (configuration not stated)
O=C(NC1CCCC1)C(c1ccccc1)N(C(=O)Cc1cccs1)c1cccc(F)c1 (configuration not stated)
Cc1nc(C)c(C(=O)N(c2cccc(F)c2)C(C(=O)NC2CCCCC2)c2ccccc2)s1 (configuration not stated)
Cc1ccccc1C(C(=O)NC1CCCC1)N(C(=O)Cc1cccs1)c1ccccc1 (configuration not stated)
O=C(NC1CCCCC1)C(c1ccncc1)N(C(=O)Cc1cccs1)c1cccc(F)c1 (configuration not stated)
Cc1ccccc1C(C(=O)NCc1ccccc1)N(C(=O)Cc1cccs1)c1cccc(F)c1 (configuration not stated)
COc1cccc(C(C(=O)NC2CCCCC2)N(C(=O)c2cccs2)c2ccc3c(c2)OCO3)c1 (configuration not stated)
Cc1ccc(C(C(=O)NC2CCCC2)N(C(=O)Cc2cccs2)c2cccc(F)c2)o1 (configuration not stated)
Cc1ccccc1C(C(=O)NC(C)(C)C)N(C(=O)Cc1cccs1)c1cccc(F)c1 (configuration not stated)
COc1ccc(N(C(=O)C2COc3ccccc3O2)C(C(=O)NC2CCCCC2)c2ccccc2)cc1OC (configuration not stated)
Cc1ccccc1C(C(=O)NC1CCCCC1)N(C(=O)Cc1cccs1)C(C)C (configuration not stated)
COc1ccc(C(C(=O)NC2CCCC2)N(C(=O)Cc2cccs2)c2cccc(F)c2)cc1OC (configuration not stated)
O=C(NC1CCCCC1)C(C1CCCC1)N(C(=O)Cc1cccs1)c1cccc(F)c1 (configuration not stated)
O=C(NC1CCCC1)C(c1cccs1)N(C(=O)Cc1cccs1)c1cccc(F)c1 (configuration not stated)
COc1cccc(N(C(=O)Cc2cccs2)C(C(=O)NC2CCCC2)c2ccccc2)c1 (configuration not stated)
Cc1ccccc1C(C(=O)NC1CCCCC1)N(C(=O)CNS(=O)(=O)c1ccccc1)c1cccc(F)c1 (configuration not stated)
COc1cc(OC)cc(N(C(=O)Cc2cccs2)C(C(=O)NC2CCCC2)c2ccccc2C)c1 (configuration not stated)
COc1ccc(N(C(=O)Cc2cccs2)C(C(=O)NC2CCCC2)c2ccccc2C)cc1OC (configuration not stated)
Cc1ccccc1C(C(=O)N(C)C1CCCCC1)N(C(=O)Cc1cccs1)c1cccc(F)c1 (configuration not stated)
Cc1ccccc1C(C(=O)NC1CCCCC1)N(C(=O)c1ccccn1)c1cccc(F)c1 (configuration not stated)
COc1ccc(N(C(=O)Cn2cnc3ccccc32)C(C(=O)NC2CCCCC2)c2ccccc2)cc1 (configuration not stated)

Source: PubChem BioAssay AID624021 (National Center for Advancing Translational Sciences (NCATS), 2012)
